Measurements as given in PubChem BioAssay (NCATS).
Records with an inconclusive call do not appear. Unmarked numbers belong to inactive results. The source made the active and inactive calls. Calls come from the whole dose curve; as a rule, active = well fitted inhibition curve with a large enough effect; inconclusive = small, poorly fitted or top-dose-only effect; inactive = flat fitted curve, though single readings scatter.

What follows are compounds tested on KB-3-1 (assay: Cytotoxic Profiling of Annotated Libraries Using Quantitative High-Throughput Screening (AID 1296008; note: nearly all actives have a fitted effect of over 60% in size)). Details: Five cell lines viability, CellTiter-Glo ATP luminescence, 48-72 h; max response: hits give low values.
From the text: Cell-based phenotypic screening is a commonly used approach to discover biological pathways, novel drug targets, chemical probes and high-quality hit-to-lead molecules. Many hits identified from high-throughput screening campaign are ruled out through a series of follow-up potency, selectivity/specificity, and cytotoxicity assays. Prioritization of molecules with little or no cytotoxicity for a more in-depth downstream evaluation influence the future direction of projects, so cytotoxicity profiling of the screening libraries at early stage is essential for increasing the likelihood of candidate success. […] For the annotated library, we also examined the primary targets and mechanistic pathways regularly associated with cell death. To our knowledge, this is the first study to use high-throughput screening to profile large libraries for cytotoxicity assessment in both normal and cancer cell lines. In summary, the results generated here constitutes a valuable resource for the scientific community and provides insight on identifying cytotoxic compounds with particular mechanisms of action, and prioritizing compounds with suitable cytotoxicity profile for further evaluation.
A pintool (Kalypsys) was used to transfer 23 nL of compound solution to the 1536-well assay plates. After 48 or 72 hr incubation at 37 degree Celsius, 5% CO2 and 95% humidity, 2.5 uL of CellTiter-Glo (Promega) was dispensed into each well using a dispenser (Aspect Automation, St. Paul, MN) with solenoid valves (Lee Valves, Westbrook CT). Plates were left at room temperature for 10 min before imaging the ATP-coupled luminescence using a ViewLux microplate imager (PerkinElmer, Waltham, MA).
% is set by controls: 0 for no effect and ±100 for the full control effect; potency is the fitted concentration of half-maximal effect.

| SMILES | max response [%] | Potency | outcome |
| --- | --- | --- | --- |
| C/C(=C\Cc1c(O)c(Cl)c(C)c(C=O)c1O)CC/C=C(\C)[C@H]1CC(=O)C(C)(C)O1 | -27.9 |  |  |
| O=C1Cc2c([nH]c3ccc(Br)cc23)-c2ncccc2N1 | 2.04 |  |  |
| CC(=O)NC[C@H]1CN(c2ccc(N3CCSCC3)c(F)c2)C(=O)O1 | -11.9 |  |  |
| O=C(Nc1ccc(-c2ccc(Cl)c(Cl)c2)cc1)C1=C(O)c2ccccc2S(=O)(=O)N1 | -12.4 |  |  |
| CON=C1C[C@]2(C[C@@H]3C[C@@H](C/C=C(\C)C[C@@H](C)/C=C/C=C4\CO[C@@H]5[C@H](O)C(C)=C[C@@H](C(=O)O3)[C@]45O)O2)O[C@H](/C(C)=C/C(C)C)[C@H]1C |  | 20.6 µM (active) |  |
| C=C1/C(=C/C=C2\CCC[C@]3(C)[C@@H]([C@H](C)/C=C/[C@H](O)C4CC4)CC[C@@H]23)C[C@@H](O)C[C@@H]1O | 7.77 |  |  |
| CCC(CC)Nc1nc(C)c(-c2ccc(OC(F)(F)F)cc2OC)nc1OC | 0.138 |  |  |
| O=C(O)[C@@H](O)[C@H](O)[C@H](O)[C@@H](O)C(=O)O (tested in a mixture with another compound) | -0.35 |  |  |
| C=C1C(=O)O[C@@H]2/C=C(\C)CC/C=C(/C=O)[C@H](OC)[C@@H](OC(=O)C(C)C)[C@@H]12 |  |  | inactive |
| NNc1nnc(Cc2ccncc2)c2ccccc12 | -26.3 |  |  |
| Cn1ncc2cc(-c3cnc(N)c(Cl)c3N3CCC4(CCNC4=O)CC3)ccc21 |  |  | inactive |
| C=C(C(=O)OC[C@H]1O[C@@H](OC(=O)/C=C/c2ccccc2)[C@H](O)[C@@H](O)[C@@H]1O)C(O)CO (stereo not given in full) | -8.71 |  |  |
| CC(C)(N)c1ncc(-c2ccc(OC(F)(F)F)cc2)[nH]1 | -11.1 |  |  |
| CC(C)=CCc1cc2c(cc1O)OC[C@H]1c3ccc(O)cc3O[C@@H]21 | -5.17 |  |  |
| CCC(=O)N1CCOc2c(cc(-c3ccc(OC)c(OC)c3)cc2OC[C@H]2CCCN(C)C2)C1 | -9.43 |  |  |
| CN(C)Cc1ccccc1 | -10.5 |  |  |
| CC(NC(=O)Cc1cc(F)cc(F)c1)C(=O)NC1C(=O)N(C)c2ccccc2-c2ccccc21 (stereo not given) |  | 16.4 µM (active) |  |
| COc1cc(N(C)CCN(C)C)c(N)cc1Nc1nccc(-c2cn(C)c3ccccc23)n1 | -6.79 |  |  |
| CCCCc1cc2c(=O)c(C(=O)OC)c[nH]c2cc1OCc1ccccc1 | -10.6 |  |  |
| CC(C)CCCCC(=O)N[C@@H](CO)C(=O)N[C@@H](CC(C)C)C(=O)[C@@]1(CO)CO1 | -12 |  |  |

| SMILES | max response [%] | Potency | outcome |
| --- | --- | --- | --- |
| Nc1ncnc2c1c(-c1ccc(Oc3ccccc3)cc1)nn2[C@@H]1CCCNC1 | -20 |  |  |
| CCN(CC)C(=O)C(c1ccccc1)N1CCN(c2ccc(NC(=O)c3ccccc3-c3cccnc3)cc2F)CC1 (stereo not given) |  |  | inactive |
| CCC[C@H](N[C@H]1CCc2cc(F)cc(F)c2C1)C(=O)Nc1cn(C(C)(C)CNCC(C)(C)C)cn1 | -17.7 |  |  |
| OC[C@H]1O[C@@H](OC/C=C/c2ccc(O)cc2)[C@H](O)[C@@H](O)[C@@H]1O | -4.8 |  |  |
| CN(C)c1ccc(NC(=O)NS(=O)(=O)c2ccc(Cl)cc2)cc1 |  |  | inactive |
| COc1ccc(C2=NC(c3ccc(Cl)cc3)C(c3ccc(Cl)cc3)N2C(=O)N2CCNC(=O)C2)c(OC(C)C)c1 (stereo not given) |  |  | inactive |
| CC(=O)O[C@H]1C[C@@H]2CC[C@@H]3[C@H](CC[C@@]4(C)[C@H]3C[C@H](N3CC[N+](C)(C)CC3)[C@@H]4OC(C)=O)[C@@]2(C)C[C@@H]1N1CC[N+](C)(C)CC1 | -0.194 |  |  |
| Cc1c(C(=O)Nc2ccc(N3CCC(N4CCOCC4)CC3)c(C#N)c2)cnn1-c1ccc(Cl)cc1 |  | 1.46 µM (active) |  |
| O=C(Cn1c(=O)sc2ccc(Cl)cc21)N1CCN(CCO)CC1 | 2.82 |  |  |
| C=C1C(=O)OC2/C=C(\C)CC/C=C(\C)CC(OC(C)=O)C12 (stereo not given) | 3.33 |  |  |
| CC(=O)NCc1cccc(OC[C@@H](O)CNCCc2ccc(NS(=O)(=O)c3ccccc3)cc2)c1 | -5.62 |  |  |
| CCc1ccc(-c2nc(CSCC(=O)NCCc3ccccc3)c(C)o2)cc1 | -10.3 |  |  |
| CC(=O)O[C@@H]1C[C@@]2(C)C(CC[C@]3(C)C2CC=C2C4CC(C)(C)CC[C@]4(C(=O)O)CC[C@]23C)C(C)(C)[C@H]1O (stereo not given in full) | -16.7 |  |  |
| Cc1ccc(C(C)C)c(O[C@@H]2O[C@H](CO)[C@@H](O)[C@H](O)[C@H]2O)c1 | -7.27 |  |  |
| COc1ccccc1C(=O)Nc1cc2c(cc1N1CCCC1)n(C)c(=O)n2C | -11.6 |  |  |
| CC[C@H](C(=O)Nc1ccccc1N1CCCC1)c1ccccc1 | -2.95 |  |  |
| CC(C)=CCC/C(C)=C/COCC1OC(n2ccc(=O)[nH]c2=O)C(O)C1O (stereo not given) | 7.71 |  |  |
| Cn1cc(-c2ccc(S(=O)(=O)n3ccc(/C=C/C(=O)Nc4ccccc4N)c3)cc2)cn1 |  | 1.46 µM (active) |  |
| Fc1ccc(N2CCN(CCC3OCCc4ccccc43)CC2)cc1 (stereo not given) | -21.6 |  |  |
| O=C(c1ccc(F)cc1)N1CCCC(c2nc(-c3ccc(F)cc3)no2)C1 (stereo not given) | -21.6 |  |  |
